# Assay results reported in PubChem BioAssay AID1159580 (chemical genetic matrix, 2015).
# Screen size: about 5,500 compounds; about 2,000 (36%) were called active. Roughly 18% stayed inconclusive and do not appear here. The list shows a part of the results. Unmarked numbers belong to inactive results. Rule as the data show it: active = normalized growth mostly below about 0.91 (no sharp cut-off); inconclusive = no clear call, values can overlap the other calls; inactive = mostly above about 0.92.
# Assay: chemical genetic growth profiling, strain panel (AID 1159580);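 also: tested at 20 µM; growth read once vehicle control cultures reached saturation at 30 °C; 1 = growth at the plate median or of vehicle wells; lower values mean less growth of the strain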
# Conditions: S. cerevisiae deletion strains, growth OD
smiles,measurement,setting,value
CC(C)C[C@H]1C(=O)N2CCC[C@H]2[C@]2(O)O[C@](NC(=O)[C@@H]3C=C4c5cccc6[nH]c(Br)c(c56)C[C@H]4N(C)C3)(C(C)C)C(=O)N12,normalized growth,"locus YAL040C, strain CLN3, hits give low values",0.741 (active)
same,normalized growth,"locus YDR150W, strain NUM1, hits give low values",0.996
same,normalized growth,"locus YDR363W, strain ESC2, hits give low values",1.02
same,normalized growth,"locus YER002W, strain NOP16, hits give low values",1.03
same,normalized growth,"locus YMR263W, strain SAP30, hits give low values",1.01
same,normalized growth,"locus YNL128W, strain TEP1, hits give low values",1.03
same,normalized growth,"locus YNL153C, strain GIM3, hits give low values",0.974
same,normalized growth,"locus YNL175C, strain NOP13, hits give low values",1.04
same,normalized growth,"locus YNL197C, strain WHI3, hits give low values",1.01
same,normalized growth,"locus YNL224C, strain SQS1, hits give low values",1.01
same,normalized growth,"locus YOR083W, strain WHI5 (second series), hits give low values",1.03
same,normalized growth,"locus YPL241C, strain CIN2, hits give low values",0.989
